Source: PubChem
PTHR1 ag – PTHR1 (human) receptor agonism. Potency, µM (highest dose often 115 µM), for the others: at the top dose activation, most hits filed as activators. Q03431. HEK293 GP2 PTHR1 cells, GloSensor cAMP luminescence, 1 h. 410,000 tested, 0.075% active; also: potency is read from the fitted curve at half-maximal effect; nearly all actives have a fitted effect of over 55% in size
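HEK-293-derived GP2 cells expressing PTHR1 and a GloSensor cAMP reporter, 3,000/well, plated overnight, given luciferin plus IBMX (each 0.5 mM as added) for 1 h at 37 °C, then compound for 1 h at 37 °C. Luminescence was read after 15 min at room temperature.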
BRCA1 expr act – activators of BRCA1 expression. 380,000 tested, 1.1% active. Potency, µM (series often up to 46.1 µM), for the others: top-dose activation, hits mostly activators. MCF7-BRCA1-FFLuc reporter, luminescence, 48 h; response scale: scaled: vehicle 0%, 10 µM genistein 100%; also: potency is read from the fitted curve at half-maximal effect; nearly all actives have a fitted effect of over 80% in size
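Reporter cells (MCF7, BRCA1 promoter-firefly luciferase) received library compounds across a concentration series for 48 h. End-point luminescence was measured and concentration-effect curves derived after normalization.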
DRD3 antagonist – D3 dopamine receptor (human) antagonism | max response, negative = inhibition, % | 360,000 tested, 2.5% active | D3R cells, DiscoveRx beta-arrestin luminescence, antagonist mode; hits give low values; in the data active = max response below about -50%; also: % is scaled to controls: 0 for no effect and ±100 for the full control effect
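Cells plated overnight at 1500 cells/well, then exposed to library compounds with dopamine controls for 90 minutes at 37 degrees C. DiscoveRx reagent added for 30–60 minutes at room temperature; luminescence read, quantitative HTS format.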
RGS4 inh – human RGS4 inhibition. P49798. Transcreener GDP fluorescence polarization, RGS4-accelerated GTP hydrolysis. Potency, µM (series often up to 114 µM), without a hit: at the top dose activity change, negative = inhibition, usual class: inhibitors. 390,000 tested, 0.039% active; also: potency is read from the fitted curve at half-maximal effect; % is scaled to controls: 0 for no effect and ±100 for the full control effect; nearly all actives have a fitted effect of over 75% in size
Target sequence (P49798 whole entry, looked up): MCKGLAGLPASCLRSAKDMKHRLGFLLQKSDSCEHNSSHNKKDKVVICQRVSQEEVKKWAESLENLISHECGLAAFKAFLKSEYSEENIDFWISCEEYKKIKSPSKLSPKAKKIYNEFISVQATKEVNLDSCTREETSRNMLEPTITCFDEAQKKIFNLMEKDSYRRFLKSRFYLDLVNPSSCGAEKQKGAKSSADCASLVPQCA
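MLSMR compounds (23 nl, pin-transferred) preincubated 10 min at room temperature with a 500nM (2x) first reagent, then RGS4 at 900nM (2x) plus Transcreener GDP mix added; fluorescence polarization (620/688 nm) read before and after 90 min at 30 °C.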
B2AR arrestin – beta2AR (human) beta-arrestin recruitment activity | beta-arrestin recruitment to beta2AR, cell-based reporter | Potency, µM (doses to about 46.1 µM), for inactives: at the highest dose activation, usual class: activators | 330,000 tested, 0.02% active;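 also: potency is read from the fitted curve at half-maximal effect; 0% = DMSO controls and full agonism = EC100 isoproterenol or metaproterenol; nearly all actives have a fitted effect of over 65% in size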
Target sequence (P07550 whole entry, looked up): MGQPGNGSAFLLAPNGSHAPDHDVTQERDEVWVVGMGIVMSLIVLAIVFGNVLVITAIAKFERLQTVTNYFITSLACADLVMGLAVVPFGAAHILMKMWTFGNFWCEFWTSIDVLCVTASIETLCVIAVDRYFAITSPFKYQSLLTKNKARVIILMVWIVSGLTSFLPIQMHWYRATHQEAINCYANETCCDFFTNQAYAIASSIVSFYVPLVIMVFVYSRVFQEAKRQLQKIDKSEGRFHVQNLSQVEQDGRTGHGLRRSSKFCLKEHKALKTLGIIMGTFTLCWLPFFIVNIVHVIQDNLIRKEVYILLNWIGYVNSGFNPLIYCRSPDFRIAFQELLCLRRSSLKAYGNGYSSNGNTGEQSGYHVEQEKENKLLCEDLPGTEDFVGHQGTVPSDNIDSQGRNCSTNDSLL
D3 ag – activates the human D3 dopamine receptor; D3R DiscoveRx beta-arrestin cells, luminescence, 90 min; 410,000 tested, 0.58% active; max activation, %; P35462; AID 652048; in the data active = max activation above about 30%; also: 0% is about no effect
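Agonist-mode cell screen: cells plated at 1500/well and incubated overnight at 37 °C, then exposed to library compounds for 90 min at 37 °C. Detection reagent was added for 30–60 min at room temperature, and luminescence was read.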
* marks the source's active call; other numbers are inactive results; i = inactive; ? = inconclusive; nt = no result shown; [ ] = remark or other dose. A selection: hits, their analogues and other compounds. The true share with any hit is near 3.7%. Unless noted, calls follow the shape of the dose curve; as a rule, active = well fitted curve in the direction sought with a large enough effect; inconclusive = small, poorly fitted or top-dose-only effect, or another doubt; inactive = no such curve, though single readings can be large; an effect the other way counts as inactive or inconclusive.

SMILES	PTHR1 ag	BRCA1 expr act	DRD3 antagonist	RGS4 inh	B2AR arrestin	D3 ag
O=C(CN1CCc2ccccc2C1)NCC(=O)Nc1ccc(F)cc1	-3%	-7%	2	-12%	3%	-6
CC(=O)Nc1ccc2oc(-c3cc(F)c(F)cc3Cl)nc2c1	-13%[57.5 µM]	49%	19	27%	0%	10
COc1ccc(Nc2nc(NCc3ccco3)nc(N/N=C/c3ccccc3F)n2)cc1	i	-36%	-54*	5%	-1%	-7
C/C(=N\Nc1nncc2ccccc12)c1ccc(C(C)(C)C)cc1	i	2.5µM*	7	-1%	0%	4
OC1CN=C2CCCc3c2n(c2ccc(Cl)cc32)C1 (stereo not drawn)	i	-19%	-77*	-39%	0%	-15
CCOc1ccc2[nH]c(C)c(CN3CCOCC3)c(=O)c2c1	-9%	-1%	-12	17%	0%	-8
CCN(CC(=O)Nc1ccc2c(c1)OCCO2)C(=O)C(C)Oc1ccc(F)cc1 (stereo not drawn)	-1%	-24%	13	-7%	nt	7
CC(=O)N1N=C(c2ccc(C)cc2)CC1c1ccc2c(c1)OCO2 (stereo not drawn)	-22%	4.5µM*	16	7%	0%	16
C=CCn1c(Cc2ccccc2)nc2c(cnn2-c2ccccc2)c1=O	-38%	-68%	30	-13%	-1%	39*
Cn1c2c(c3ccccc31)CCN(CCCCN1CCN(c3ccccc3)CC1)C2=O	i	-59%	4	-47%	nt	54*
CC(Oc1ccc(Br)cc1)C(=O)NC1CCN(Cc2ccccc2)CC1 (stereo not drawn)	i	-38%	-75*	3%	-1%	-32
NC(=O)C1CCN(Cc2nc(-c3ccccc3)no2)CC1	i	14%	29	-10%	-1%	34*
Cc1ccc(S(=O)(=O)N2CCOCC2)cc1NC(=O)CSc1nnc(COc2ccccc2F)n1N	-3%	-8%	0	16%	nt	4
CCCCCOc1ccc(C(=O)N(Cc2ccco2)C2CCS(=O)(=O)C2)cc1 (stereo not drawn)	-84%	-1%	7	-13%	-1%	30*
CCOC(=O)[C@H]1[C@H]2COc3ccc(C)cc3[C@@H]2N2C(=O)c3cc(OC)c(OC)cc3NC(=O)[C@@]12C	i	0%	-60*	-8%	0%	-17
CCC(=O)Nc1ccc2c(c1)OC[C@@H](C)N(C(=O)c1ccccn1)C[C@@H](C)[C@@H](OC)CN(C)C2=O	-11%	nt	3	nt	nt	1
O=C(NCCN1CCN(c2ccccc2F)CC1)C1CC(=O)N(C2CCCC2)C1 (stereo not drawn)	i	1%	-66*	-4%	0%	-9
CN1CCN(c2ncnc3c2ncn3[C@H]2CN(Cc3cccs3)C[C@@H](CO)O2)CC1	-15%	-9%	-12	nt	nt	-6
CCCCCCCCCCCCC/C=C/[C@@H](O)[C@H](CO)NCCCCCCCC	nt	nt	nt	i	nt	nt
COc1ccc(NC(=O)NCCCN2CCN(c3cc(C)ccc3C)CC2)cc1	i	-14%	-108*	-12%	0%	-6
COc1ccc(CN2CCN(C(=O)c3cccc4ccccc34)CC2)c(OC)c1OC	i	-10%	-4	17%	0%	-2
CC(C)C[C@H]1CNC(=S)N1CC1CCN(CCCCc2ccccc2)CC1	-10%	-16%	-91*	11%	nt	-45
O=c1c2c3c(sc2nnn1Cc1ccc(F)cc1)CCCC3	-12%	nt	nt	-12%	nt	2
COC(=O)c1ccc(C)c(NS(=O)(=O)c2ccc(OC)c(OC)c2)c1	7%	-46%	-70*	40%	0%	-7
O=C(Nc1ccc(O)cc1)c1ccc(NC(=O)c2cccs2)cc1	-3%	4µM*	7	-21%	0%	-2
SMILES	PTHR1 ag	BRCA1 expr act	DRD3 antagonist	RGS4 inh	B2AR arrestin	D3 ag
O=C(CN1CCCC1)Nc1ccc(NC(=O)Nc2ccccc2Cl)cc1	i	11µM*	-13	-3%	0%	0
CCOC(=O)c1sc(NC(=O)/C=C/c2cnn(CC)c2C)c(C(=O)OCC)c1C	13%[57.5 µM]	-83%	16	?	0%	36*
CCOC(=O)c1cnc(-n2nc(C)cc2C)nc1N(CC)CC	?	-12%	-59*	1%	?	-11
Cc1cc(OCC(=O)N(Cc2ccc(N(C)C)cc2)C2CCS(=O)(=O)C2)cc(C)c1Cl (stereo not drawn)	-40%	nt	nt	-22%	nt	-9
C/C=C/c1cc(CN2CCN(c3ccccc3)CC2)c(O)c(OC)c1	i	-5%	-98*	-11%	0%	-20
CC(Oc1ccc2c3c(c(=O)oc2c1)CCC3)C(=O)NCC1CCC(C(=O)O)CC1 (stereo not drawn)	i	21%	225	7%	-1%	43*
O=C(Nc1ccc(Cl)cn1)c1ccc2nccnc2c1	-16%	68%	5	-13%	-1%	2
Cc1cc(/C=C/c2ccnc3ccccc23)ccc1N	nt	0%	nt	nt	nt	nt
COc1ccc(-c2cc(C(=O)NCc3ccc(F)cc3)c3c(-c4ccc(F)cc4)[nH]nc3n2)cc1OC	-36%	nt	nt	-26%	nt	1
Cc1ccccc1-c1nc(S(=O)(=O)c2ccccc2)c(NCCCN2CCOCC2)o1	i	2%	-65*	12%	0%	-6
Cc1nc(-c2ccccc2)nn1-c1ccc([N+](=O)[O-])cc1	i	5µM*	?	-12%	nt	-3
O=C(Nc1ccc(C(=O)NCCCN2CCN(c3ccc(F)cc3)CC2)cc1)C1=CSCCO1	i	-1%	-92*	-23%	0%	-22
O=C(/C=C/c1ccc([N+](=O)[O-])cc1)c1cccs1	-48%	36%	-10	19%[11.4 µM]	0%	-3
Cc1ccc(N2C(=O)C(c3c(C)[nH]n(-c4ccccc4)c3=O)(C(F)(F)F)C3=C2CC(C)(C)CC3=O)cc1 (stereo not drawn)	-13%[57.5 µM]	-26%	-75*	11%	0%	3
Cc1ccc(C)n1CCN1CCN(C(=O)c2ccc(Cl)cc2)CC1	-11%	5%	-78*	4%	8%	-13
Cc1cc(Nc2cccc([N+](=O)[O-])c2)n2c(nc3ccccc32)c1C#N	-16%[57.5 µM]	-68%	-93*	-14%	0%	4
COc1ccc(S(=O)(=O)N2CCCC2)cc1C(C)C	i	0%	-7	25%	0%	1
COC(=O)C(NS(=O)(=O)c1ccc(NC(C)=O)cc1)C(C)C (stereo not drawn)	i	-11%	-74*	9%	-1%	-34
